# According to PMC7819943, “Rice protein-binding microarrays: a tool to detect cis-acting elements near promoter regions in rice”:
# The full ranking holds about 39,000 sequences; the median of “fluorescence intensity (a.u.)” is about 4,300, and the highest 2% start at about 39,000. The list comes from a sample in which the highest values are over-represented; it also holds similar and randomly drawn sequences.
# Biological target: T1, OsSMF1 (Oryza sativa, UniProt Q6ZLB0 1-436)
# T1 sequence: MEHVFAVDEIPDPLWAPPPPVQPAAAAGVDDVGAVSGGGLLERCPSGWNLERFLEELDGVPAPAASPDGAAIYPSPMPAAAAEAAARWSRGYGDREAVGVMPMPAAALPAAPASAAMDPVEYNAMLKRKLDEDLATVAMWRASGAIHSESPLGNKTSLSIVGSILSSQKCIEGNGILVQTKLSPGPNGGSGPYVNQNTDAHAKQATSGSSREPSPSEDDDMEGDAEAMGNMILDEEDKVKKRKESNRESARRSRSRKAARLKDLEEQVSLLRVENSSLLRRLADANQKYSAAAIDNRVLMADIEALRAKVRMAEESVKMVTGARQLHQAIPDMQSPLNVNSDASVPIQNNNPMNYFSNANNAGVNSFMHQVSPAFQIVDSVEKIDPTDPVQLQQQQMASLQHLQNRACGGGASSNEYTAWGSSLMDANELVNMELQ
# Experiment: protein-binding microarray (RPBM); PBS, 2% BSA, 51.3 ng/ul salmon testes DNA, 50 uM zinc acetate, 200 nM TF, 25 C, 1 h; high values mean tight binding
# Conditions: protein: recombinant; tags: N-terminal polyhistidine and DsRed monomer fusion (pET32a); chain copies: 2; label: CyDye5-dUTP incorporated in the synthesized complementary strand; 3' TTTTT single-stranded linker to array surface; dsDNA, one strand shown
# In short: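 Transcription factors were each fused at the N-terminus to a polyhistidine tag plus DsRed and expressed in E. coli BL21-CodonPlus before Ni–NTA purification. Binding to a double-stranded custom Agilent array was carried out with 200 nM protein at 25 °C for 1 h in PBS, 2% BSA, salmon testes DNA and 50 µM zinc acetate. The binding signal is per-feature fluorescence intensity, in arbitrary units, on an Axon 4000B scanner.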
row,Sequence,binding signal
1,TGAACACGAACGCGACGCTTCTTCTGTCACGTACGCCCGTCGGAGTCACCTAGTGCAG,3200 fluorescence intensity (a.u.)
2,AAGAAACAACACACGTTAGCATTTCACTGCTATTAAGTTCCGGAGTCACCTAGTGCAG,5010 fluorescence intensity (a.u.)
3,ATCCACGAGGGCAAGCAAGCAAGCAAGCTCCACCTCTCTGCGGAGTCACCTAGTGCAG,3220 fluorescence intensity (a.u.)
4,TTCCTCGCGCTCCCACGCCACGCAGCAGCCGCAGATCTCCCGGAGTCACCTAGTGCAG,3630 fluorescence intensity (a.u.)
5,GCGGCCTATTGTTAGCGAGGAGTCACCCAGATTCTTCTCCCGGAGTCACCTAGTGCAG,6870 fluorescence intensity (a.u.)
6,AAAACTTGCAACTGCAATTCATGTCAATTTGCCACATCACCGGAGTCACCTAGTGCAG,13200 fluorescence intensity (a.u.)
7,GAATGAAAACTCAGGGGTAAGTAGGAGATGACGCAAAGTTCGGAGTCACCTAGTGCAG,3580 fluorescence intensity (a.u.)
8,AGAGAGAGCGTGGGTGGGGTGGGTGCTCTGGGTGACTGGGCGGAGTCACCTAGTGCAG,6040 fluorescence intensity (a.u.)
9,TGTATGGGCCTTACGTCAGCACGGCCCAGTTGCTGGTTTTCGGAGTCACCTAGTGCAG,17700 fluorescence intensity (a.u.)
10,GCCGGCGACGCTGCCGCCGTCACCACTACCGCTGCCGCGGCGGAGTCACCTAGTGCAG,4140 fluorescence intensity (a.u.)
11,AAACTGAAGGGTATTTTCACAAAATTTCCTTTTCTTTCTCCGGAGTCACCTAGTGCAG,6620 fluorescence intensity (a.u.)
12,GAGAGGGGAAGGGCGCTAGTAAGAAGCGCTAAGGGATGAGCGGAGTCACCTAGTGCAG,3180 fluorescence intensity (a.u.)
13,AATAAGTAGTTGGTGATACGTGTTAGCCACGAGGCATATACGGAGTCACCTAGTGCAG,4020 fluorescence intensity (a.u.)
14,CAGATCGGCAGACCAGACCACGTGTACACCCAACACGAGGCGGAGTCACCTAGTGCAG,8390 fluorescence intensity (a.u.)
15,AGGGCTATCTGCTATCTCATCTTGTATGACAAAGATTGATCGGAGTCACCTAGTGCAG,65500 fluorescence intensity (a.u.)
16,CTCGATACAGAGTGAGCGGGGTATGGCAATGACGAGCTATCGGAGTCACCTAGTGCAG,3160 fluorescence intensity (a.u.)
17,CCAAGGTAAGATGAAGCAGCAGCATTTGCATTAAACTATCCGGAGTCACCTAGTGCAG,60100 fluorescence intensity (a.u.)
18,ATTCGGTGGGTTGAGGCAGTGATGTGGTGAGAGGAGAAAGCGGAGTCACCTAGTGCAG,3440 fluorescence intensity (a.u.)
19,ATTTCCAGTAAAAGTGGCATTGTTCAGACTTCAGTCATTACGGAGTCACCTAGTGCAG,3530 fluorescence intensity (a.u.)
20,CGACTGAAGACTTGGACACGGTCAGTCTTTCTGCCGTGTTCGGAGTCACCTAGTGCAG,5080 fluorescence intensity (a.u.)
21,GCAGAGGAACCTTGGTAGTAGTATTTGGTTTCTCAGAAGTCGGAGTCACCTAGTGCAG,52600 fluorescence intensity (a.u.)

row,Sequence,binding signal
1,AGTGTCAGTACACACACTAGCTTCTCTCACCGGCTCTCCGCGGAGTCACCTAGTGCAG,3210 fluorescence intensity (a.u.)
2,CTTCCTTTGATAATATAATATATAGATAAATTCTCTAAGACGGAGTCACCTAGTGCAG,3200 fluorescence intensity (a.u.)
3,CTACCAGACCCGTGGGCCGGCTCTGCCTCGCCTAATCCAGCGGAGTCACCTAGTGCAG,47000 fluorescence intensity (a.u.)
4,ACTAATTGTGGCCATGTTCATCGTGCAGTTCCTTGGATCTCGGAGTCACCTAGTGCAG,17300 fluorescence intensity (a.u.)
5,GTTTTGGCTGACGTGGCGCCTACGTGGTTTGTTTGACCTACGGAGTCACCTAGTGCAG,37300 fluorescence intensity (a.u.)
6,CTCCTCCTCCTCCAGACCTCCACGCGAGCGTGCCCCGGGGCGGAGTCACCTAGTGCAG,4470 fluorescence intensity (a.u.)
7,CTCCACCACGAGTCACGAGTCACGACCACCTCTCCGGTCTCGGAGTCACCTAGTGCAG,4170 fluorescence intensity (a.u.)
8,GATGTTCAGATGTACAACAGTAATTTGATTGCATCGGCTTCGGAGTCACCTAGTGCAG,3270 fluorescence intensity (a.u.)
9,GAGTTTGATAGCTTAGCAGAAATAGTTTTGCTGACGTGGCCGGAGTCACCTAGTGCAG,40700 fluorescence intensity (a.u.)
10,CCGTCTTCTTCCTCCACGTTCCTATCCATGGCGCCAGTTCCGGAGTCACCTAGTGCAG,41400 fluorescence intensity (a.u.)
11,TGCTTTCCTCCCTTTATTACTACATCATGCGCCTTCGTGACGGAGTCACCTAGTGCAG,3370 fluorescence intensity (a.u.)
12,CGGGAGAGAGATCAGATGCGGCATGGCGTGGCCGTGGCGTCGGAGTCACCTAGTGCAG,3380 fluorescence intensity (a.u.)
13,TTGTCGTCCACGCCGCCATCTCCTTGGTCATCCGCAACAACGGAGTCACCTAGTGCAG,3430 fluorescence intensity (a.u.)
14,GGCCCACGCCGGCAGATCAGGTGGGGAGAGAAGCTCCGCCCGGAGTCACCTAGTGCAG,14700 fluorescence intensity (a.u.)
15,CTCCTCTCCCGCGCGCCACGCCCTCCCTCCCCTTCCCCTTCGGAGTCACCTAGTGCAG,4060 fluorescence intensity (a.u.)
16,TACTTATGTAAAAGGATTGATTTAAGAGAATGGTCCAAACCGGAGTCACCTAGTGCAG,44100 fluorescence intensity (a.u.)
17,TCACCAATCACCTGCCCTCACACCAACACGCCACGCGAACCGGAGTCACCTAGTGCAG,3750 fluorescence intensity (a.u.)
18,TATATACAAGTTCACCCCGAAACCTAGTCAGAGTATGACACGGAGTCACCTAGTGCAG,4240 fluorescence intensity (a.u.)
19,TCTTCCAAATGAACTGGCAATATACTTGTACACGTTCTGTCGGAGTCACCTAGTGCAG,3190 fluorescence intensity (a.u.)
20,ATTTTGGTCAAATTTAAACTAATCTAAGTTTGACTAATTTCGGAGTCACCTAGTGCAG,8280 fluorescence intensity (a.u.)
21,TGAACATGCCCATTGTTACTCATTCCTAATACTATAGGAACGGAGTCACCTAGTGCAG,42200 fluorescence intensity (a.u.)
